Laboratory results: the supplement of paper PMC10849652
Targets with a hit are over-represented here; the source holds about 7,900 in all. About 0.6% of all pairs of compound and target were hits.

What was measured:
Test in all cases: log2 fold change, soluble protein after heating vs DMSO (PISA); higher = thermal stabilisation; K562 cells, 10 uM, 30 min; active = over 0.2 and 3.5 SD of the protein, either way, in both replicates (recomputed)
[1] = compound: CC[C@@H]1C(=O)N(C)c2cnc(Nc3ccc(C(=O)NC4CCN(C)CC4)cc3OC)nc2N1C1CCCC1
Procedure, shortened: (§1)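 Values are thermal stability changes relative to control samples and are taken from duplicates. They are stated as log2 fold changes. Before quantification by TMTpro 16plex LC-MS/MS with equalised channel sums, K562 cells at 2×10^6 cells/mL were treated with 10 μM compound for 30 min, heated in aliquots for 3 min across 48°C-58°C, pooled, extracted in PBS with 0.5% NP-40 at 4°C, and centrifuged at 21,000xg for 90 min to give the soluble supernatant.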

volasertib = compound: CC[C@@H]1C(=O)N(C)c2cnc(Nc3ccc(C(=O)N[C@H]4CC[C@H](N5CCN(CC6CC6)CC5)CC4)cc3OC)nc2N1C(C)C [volasertib]
Procedure, shortened: as §1

[2] = compound: CC[C@H](C)N1C=C(C2=C(C=C(C=C21)C3=CN=C(C=C3)N4CCNCC4)C(=O)NCC5=C(C=C(NC5=O)C)C)C
Procedure, shortened: as §1

epoxomicin = compound: CC[C@H](C)[C@@H](C(=O)N[C@@H]([C@@H](C)O)C(=O)N[C@@H](CC(C)C)C(=O)[C@]1(CO1)C)NC(=O)[C@H]([C@@H](C)CC)N(C)C(=O)C [epoxomicin]
Procedure, shortened: as §1

[3] = compound: CCn1c(C(=O)N(C2CC2)C2CC2)cc2c3c(ncn3C)c(Nc3cc(C)n(C)n3)nc21
Procedure, shortened: as §1

[4] = compound: CCn1cc(-c2ccnc3[nH]c(-c4cccc(CN(C)C)c4)cc23)c(-c2ccc(NC(=O)N(C)C)cc2)n1
Procedure, shortened: as §1

[5] = compound: CN(C)CC(=O)Nc1ccc2[nH]c(=O)c3ccccc3c2c1
Procedure, shortened: as §1

rosiglitazone = compound: CN(CCOC1=CC=C(C=C1)C[C@H]2C(=O)NC(=O)S2)C3=CC=CC=N3 (racemic) [rosiglitazone]
Procedure, shortened: as §1

[6] = compound: CN1C2=C(C3=C1C(=O)N(N=C3)CC4=CC(=CC=C4)N)SC(=C2)S(=O)C
Procedure, shortened: as §1

[7] = compound: CN1CCC(CNc2ccc3ncc(-c4cccc(OC(F)(F)F)c4)n3n2)CC1
Procedure, shortened: as §1

Measured: log2 fold change

SMIM20 isoform 2 (UniProt Q8N5G0)
Chain of UniProt Q8N5G0 (Q8N5G0 whole entry, looked up): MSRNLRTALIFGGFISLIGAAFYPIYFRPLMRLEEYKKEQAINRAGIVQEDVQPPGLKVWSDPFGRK
active: epoxomicin 0.483
inactive: [1] 0.069 | volasertib 0.048 | [2] -0.033 | [3] 0.038 | [4] -0.065 | [5] 0.007 | rosiglitazone 0.036 | [6] 0.051 | [7] 0.002

TK1 (UniProt P04183)
inactive: [1] 0.039 | volasertib 0.062 | [2] -0.039 | epoxomicin 0.084 | [3] -0.015 | [4] 0.001 | [5] -0.009 | rosiglitazone 0 | [6] -0.075 | [7] -0.046

STK39 (UniProt Q9UEW8)
active: [7] -0.25
inactive: [1] -0.062 | volasertib -0.139 | [2] 0.023 | epoxomicin 0.054 | [3] -0.055 | [4] -0.036 | [5] -0.011 | rosiglitazone 0.049 | [6] 0.005

SUCLG1 (UniProt P53597)
inactive: [1] 0.008 | volasertib -0.044 | [2] 0.063 | epoxomicin 0.031 | [3] -0.013 | [4] -0.012 | [5] -0.027 | rosiglitazone 0.037 | [6] -0.041 | [7] -0.097

SSRP1 (UniProt Q08945)
active: volasertib -0.412
inactive: [1] -0.121 | [2] 0.052 | epoxomicin 0.02 | [3] -0.073 | [4] 0.007 | [5] 0.01 | rosiglitazone 0.052 | [6] -0.003 | [7] -0.067

SLC25A4 (UniProt P12235)
Chain of UniProt P12235 (P12235 whole entry, looked up): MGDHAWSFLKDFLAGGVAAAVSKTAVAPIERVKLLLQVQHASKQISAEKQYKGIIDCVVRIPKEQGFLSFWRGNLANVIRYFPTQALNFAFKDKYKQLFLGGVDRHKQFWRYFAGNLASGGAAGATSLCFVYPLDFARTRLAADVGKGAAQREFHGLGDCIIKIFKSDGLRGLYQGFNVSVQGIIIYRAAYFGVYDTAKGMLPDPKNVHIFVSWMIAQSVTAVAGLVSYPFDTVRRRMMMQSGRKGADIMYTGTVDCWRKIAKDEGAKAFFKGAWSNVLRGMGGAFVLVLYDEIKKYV
inactive: [1] -0.012 | volasertib 0.06 | [2] -0.024 | epoxomicin 0.009 | [3] 0.034 | [4] 0.037 | [5] -0.053 | rosiglitazone -0.001 | [6] -0.038 | [7] -0.001

SYF2 (UniProt O95926)
Chain of UniProt O95926 (O95926 whole entry, looked up): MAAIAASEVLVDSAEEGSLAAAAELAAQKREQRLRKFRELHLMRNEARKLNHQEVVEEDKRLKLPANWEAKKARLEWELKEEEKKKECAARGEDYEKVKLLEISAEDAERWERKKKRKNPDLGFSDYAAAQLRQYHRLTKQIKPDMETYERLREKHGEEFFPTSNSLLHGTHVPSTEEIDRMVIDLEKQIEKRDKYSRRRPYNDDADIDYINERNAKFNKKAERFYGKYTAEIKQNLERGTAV
inactive: [1] 0.196 | volasertib 0.174 | [2] -0.096 | epoxomicin 0.129 | [3] -0.01 | [4] 0.068 | [5] -0.044 | rosiglitazone -0.017 | [6] 0.039 | [7] 0.187

TAOK1 (UniProt Q7L7X3)
inactive: [1] 0.03 | volasertib -0.019 | [2] 0.029 | epoxomicin -0.02 | [3] -0.008 | [4] -0.024 | [5] 0 | rosiglitazone 0.032 | [6] 0.017
active: [7] -0.262

SNRNP27 (UniProt Q8WVK2)
inactive: [1] 0.029 | volasertib 0.014 | [2] -0.08 | epoxomicin 0.01 | [3] 0.051 | [4] 0.038 | [5] 0.005 | rosiglitazone -0.027 | [6] 0.051 | [7] -0.032

TIMM10 (UniProt P62072)
Chain of UniProt P62072 (P62072 whole entry, looked up): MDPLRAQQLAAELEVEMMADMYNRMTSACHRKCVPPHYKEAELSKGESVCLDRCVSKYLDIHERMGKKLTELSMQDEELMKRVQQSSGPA
inactive: [1] 0.029 | volasertib 0.052 | [2] -0.023 | epoxomicin 0.032 | [3] 0.059 | [4] 0.006 | [5] -0.046 | rosiglitazone -0.007 | [6] -0.074 | [7] 0.14

TJP1 (UniProt Q07157)
inactive: [1] -0.023 | volasertib -0.166 | [2] 0.022 | epoxomicin 0.007 | [3] -0.023 | [4] -0.052 | [5] 0.012 | rosiglitazone 0.019 | [6] 0 | [7] -0.071

SSR4 (UniProt P51571)
Chain of UniProt P51571 (P51571 whole entry, looked up): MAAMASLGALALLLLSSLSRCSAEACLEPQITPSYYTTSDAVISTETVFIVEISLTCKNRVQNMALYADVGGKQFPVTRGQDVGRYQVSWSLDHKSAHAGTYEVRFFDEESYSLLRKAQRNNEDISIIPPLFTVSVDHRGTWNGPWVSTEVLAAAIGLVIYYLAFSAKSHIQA
inactive: [1] 0.004 | volasertib -0.01 | [2] -0.004 | epoxomicin 0.029 | [3] 0.06 | [4] 0.002 | [5] -0.022 | rosiglitazone 0.015 | [6] -0.028 | [7] 0.045

SP1 (UniProt P08047)
inactive: [1] 0.047 | volasertib 0.102 | [2] 0 | epoxomicin -0.032 | [3] 0.007 | [4] -0.003 | [5] -0.042 | rosiglitazone -0.005 | [6] 0.006 | [7] -0.063

SNUPN (UniProt O95149)
inactive: [1] -0.133 | [2] 0.014 | epoxomicin -0.013 | [3] 0.019 | [4] -0.076 | [5] 0.003 | rosiglitazone -0.001 | [6] -0.01 | [7] -0.004
active: volasertib -0.296

STX7 (UniProt O15400)
Chain of UniProt O15400 (O15400 whole entry, looked up): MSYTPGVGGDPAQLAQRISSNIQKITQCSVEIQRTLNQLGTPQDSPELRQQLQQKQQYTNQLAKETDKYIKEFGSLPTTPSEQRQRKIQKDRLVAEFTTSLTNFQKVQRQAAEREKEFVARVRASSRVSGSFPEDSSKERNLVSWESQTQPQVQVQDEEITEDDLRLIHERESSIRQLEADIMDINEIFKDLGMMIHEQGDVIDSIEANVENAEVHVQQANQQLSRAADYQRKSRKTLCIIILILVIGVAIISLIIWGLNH
inactive: [1] -0.021 | volasertib 0.057 | [2] -0.03 | epoxomicin -0.008 | [3] 0.032 | [4] 0.094 | [5] -0.006 | rosiglitazone -0.004 | [6] 0.005 | [7] -0.116

TECR (UniProt Q9NZ01)
active: volasertib -0.24 | [7] -0.347
inactive: [1] -0.116 | [2] 0.015 | epoxomicin 0.026 | [3] 0.021 | [4] -0.085 | [5] 0.042 | rosiglitazone 0.043 | [6] -0.063

TBCD (UniProt Q9BTW9)
active: volasertib -0.315
inactive: [1] -0.061 | [2] 0.074 | epoxomicin -0.012 | [3] 0.028 | [4] -0.002 | [5] 0.033 | rosiglitazone 0.016 | [6] -0.044 | [7] -0.094

TBK1 (UniProt Q9UHD2)
Chain of UniProt Q9UHD2 (Q9UHD2 whole entry, looked up): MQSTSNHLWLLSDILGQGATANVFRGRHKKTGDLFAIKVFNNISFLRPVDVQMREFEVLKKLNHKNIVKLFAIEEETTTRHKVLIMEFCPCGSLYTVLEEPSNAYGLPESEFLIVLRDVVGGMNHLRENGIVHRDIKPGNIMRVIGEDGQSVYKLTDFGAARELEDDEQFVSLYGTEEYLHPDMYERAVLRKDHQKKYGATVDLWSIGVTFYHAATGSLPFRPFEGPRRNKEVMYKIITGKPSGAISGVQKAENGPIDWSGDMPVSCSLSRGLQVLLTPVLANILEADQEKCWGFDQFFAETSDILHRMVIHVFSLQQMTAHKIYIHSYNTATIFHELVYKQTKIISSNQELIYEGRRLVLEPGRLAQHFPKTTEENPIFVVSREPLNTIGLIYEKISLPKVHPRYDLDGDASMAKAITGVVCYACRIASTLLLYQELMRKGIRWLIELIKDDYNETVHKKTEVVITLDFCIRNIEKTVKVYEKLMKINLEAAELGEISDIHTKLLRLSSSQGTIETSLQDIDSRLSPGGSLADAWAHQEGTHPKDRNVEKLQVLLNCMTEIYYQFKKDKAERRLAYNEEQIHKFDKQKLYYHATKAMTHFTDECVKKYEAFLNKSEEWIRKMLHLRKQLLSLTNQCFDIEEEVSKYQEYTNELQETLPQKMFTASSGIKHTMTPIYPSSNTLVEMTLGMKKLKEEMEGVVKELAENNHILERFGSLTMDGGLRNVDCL
inactive: [1] -0.093 | volasertib -0.232 | [2] 0.055 | epoxomicin 0.019 | [3] 0.002 | [4] 0.023 | [5] -0.033 | rosiglitazone 0.076 | [6] 0.172 | [7] -0.152

SRSF2 (UniProt Q01130)
Chain of UniProt Q01130 (Q01130 whole entry, looked up): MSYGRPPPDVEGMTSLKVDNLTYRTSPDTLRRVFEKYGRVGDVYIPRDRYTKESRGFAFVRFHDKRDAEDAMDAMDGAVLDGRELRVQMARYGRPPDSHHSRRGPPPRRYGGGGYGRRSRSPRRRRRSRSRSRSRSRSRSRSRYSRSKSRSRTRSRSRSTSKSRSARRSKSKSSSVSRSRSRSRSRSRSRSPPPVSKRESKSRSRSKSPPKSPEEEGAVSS
inactive: [1] 0.087 | volasertib 0.134 | [2] -0.027 | epoxomicin -0.069 | [3] 0.047 | [4] 0.022 | [5] -0.082 | rosiglitazone -0.024 | [6] 0.045 | [7] 0.054

TAMM41 isoform 3 (UniProt Q96BW9)
Chain of UniProt Q96BW9 (Q96BW9 whole entry, looked up): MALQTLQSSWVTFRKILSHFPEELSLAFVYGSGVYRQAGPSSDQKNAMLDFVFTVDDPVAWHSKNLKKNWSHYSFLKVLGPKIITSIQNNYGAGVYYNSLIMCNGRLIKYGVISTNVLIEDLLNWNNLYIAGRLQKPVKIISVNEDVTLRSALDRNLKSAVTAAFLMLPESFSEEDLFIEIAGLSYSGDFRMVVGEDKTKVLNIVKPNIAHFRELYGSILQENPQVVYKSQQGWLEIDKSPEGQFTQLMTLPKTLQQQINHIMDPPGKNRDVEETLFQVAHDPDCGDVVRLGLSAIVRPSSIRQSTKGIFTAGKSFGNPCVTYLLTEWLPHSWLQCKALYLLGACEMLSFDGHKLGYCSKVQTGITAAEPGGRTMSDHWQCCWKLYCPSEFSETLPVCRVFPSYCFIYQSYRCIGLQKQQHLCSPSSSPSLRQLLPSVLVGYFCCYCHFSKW
inactive: [1] -0.209 | [2] -0.004 | epoxomicin 0.02 | [3] -0.02 | [4] 0.022 | [5] 0.013 | rosiglitazone 0.005 | [6] -0.052
active: volasertib -0.312 | [7] -0.362

STRN (UniProt O43815)
inactive: [1] -0.031 | volasertib -0.031 | [2] 0.026 | epoxomicin 0.046 | [3] 0.007 | [4] -0.046 | [5] 0.02 | rosiglitazone 0.003 | [6] -0.031 | [7] 0.073

SSX2 (UniProt Q16385)
inactive: [1] -0.046 | volasertib -0.102 | [2] 0.071 | epoxomicin 0.131 | [3] 0.007 | [4] -0.036 | [5] 0.007 | rosiglitazone 0.045 | [6] -0.06 | [7] 0.021

STAT6 (UniProt P42226)
Chain of UniProt P42226 (P42226 whole entry, looked up): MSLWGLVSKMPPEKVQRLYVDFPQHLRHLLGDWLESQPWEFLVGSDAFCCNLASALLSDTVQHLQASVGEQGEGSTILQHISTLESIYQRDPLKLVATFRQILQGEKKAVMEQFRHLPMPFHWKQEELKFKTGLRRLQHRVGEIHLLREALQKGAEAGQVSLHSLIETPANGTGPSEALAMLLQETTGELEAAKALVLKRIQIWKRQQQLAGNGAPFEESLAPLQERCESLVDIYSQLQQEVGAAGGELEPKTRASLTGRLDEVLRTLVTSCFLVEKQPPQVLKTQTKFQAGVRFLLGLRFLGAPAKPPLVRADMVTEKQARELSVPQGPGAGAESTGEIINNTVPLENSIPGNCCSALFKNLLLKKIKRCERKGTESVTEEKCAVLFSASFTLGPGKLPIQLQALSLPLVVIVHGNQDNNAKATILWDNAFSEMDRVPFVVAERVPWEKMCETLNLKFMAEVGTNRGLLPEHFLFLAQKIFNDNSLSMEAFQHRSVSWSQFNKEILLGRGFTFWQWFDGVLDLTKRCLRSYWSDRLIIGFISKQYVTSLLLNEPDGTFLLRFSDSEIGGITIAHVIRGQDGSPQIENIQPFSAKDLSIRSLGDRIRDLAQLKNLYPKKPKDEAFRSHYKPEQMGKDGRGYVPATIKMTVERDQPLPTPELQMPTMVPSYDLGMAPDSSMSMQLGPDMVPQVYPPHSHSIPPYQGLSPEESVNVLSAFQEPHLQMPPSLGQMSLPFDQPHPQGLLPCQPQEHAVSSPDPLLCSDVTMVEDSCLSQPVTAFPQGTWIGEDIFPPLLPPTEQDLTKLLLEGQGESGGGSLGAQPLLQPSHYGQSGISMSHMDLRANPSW
active: volasertib -0.594
inactive: [1] -0.196 | [2] -0.02 | epoxomicin -0.074 | [3] -0.033 | [4] 0.1 | [5] 0.093 | rosiglitazone 0.038 | [6] 0.018 | [7] -0.11

TEX264 (UniProt Q9Y6I9)
inactive: [1] 0.016 | volasertib 0.356 | [2] -0.073 | epoxomicin 0 | [3] -0.201 | [4] 0.499 | [5] 0.098 | rosiglitazone 0.039 | [6] 0.182 | [7] 0.262

STK26 (UniProt Q9P289)
Chain of UniProt Q9P289 (Q9P289 whole entry, looked up): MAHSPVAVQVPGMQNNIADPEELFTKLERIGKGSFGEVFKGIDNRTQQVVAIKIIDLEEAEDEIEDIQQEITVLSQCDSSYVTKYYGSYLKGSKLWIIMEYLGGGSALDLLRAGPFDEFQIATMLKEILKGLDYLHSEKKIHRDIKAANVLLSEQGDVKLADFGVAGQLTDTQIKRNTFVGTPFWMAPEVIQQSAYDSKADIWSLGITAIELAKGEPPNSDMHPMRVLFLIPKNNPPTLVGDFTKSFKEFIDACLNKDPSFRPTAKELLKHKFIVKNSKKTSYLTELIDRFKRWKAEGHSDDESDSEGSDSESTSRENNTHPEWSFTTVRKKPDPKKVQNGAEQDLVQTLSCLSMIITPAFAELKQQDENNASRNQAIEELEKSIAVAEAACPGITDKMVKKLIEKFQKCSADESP
inactive: [1] -0.017 | volasertib -0.062 | [2] 0.018 | epoxomicin 0.084 | [3] -0.003 | [4] -0.117 | [5] -0.033 | rosiglitazone 0.068 | [6] 0.014 | [7] -0.191

SUCLA2 (UniProt Q9P2R7)
Chain of UniProt Q9P2R7 (Q9P2R7 whole entry, looked up): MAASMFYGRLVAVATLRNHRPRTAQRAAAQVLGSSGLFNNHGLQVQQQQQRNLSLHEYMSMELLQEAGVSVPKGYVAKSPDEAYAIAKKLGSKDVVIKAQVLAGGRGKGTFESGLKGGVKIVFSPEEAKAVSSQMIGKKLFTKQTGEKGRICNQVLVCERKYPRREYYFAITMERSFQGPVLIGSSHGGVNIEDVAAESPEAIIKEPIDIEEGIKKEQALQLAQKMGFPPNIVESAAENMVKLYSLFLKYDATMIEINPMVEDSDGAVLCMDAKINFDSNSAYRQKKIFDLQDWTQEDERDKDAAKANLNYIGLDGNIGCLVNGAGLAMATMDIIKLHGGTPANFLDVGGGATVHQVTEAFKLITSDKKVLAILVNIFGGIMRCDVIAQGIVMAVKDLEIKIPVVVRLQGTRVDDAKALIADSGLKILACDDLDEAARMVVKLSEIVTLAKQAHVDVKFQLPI
inactive: [1] 0.013 | volasertib -0.105 | [2] 0.052 | epoxomicin 0.016 | [3] 0.01 | [4] -0.049 | [5] 0.018 | rosiglitazone 0.065 | [6] -0.071 | [7] -0.05

SUMO1 (UniProt P63165)
Chain of UniProt P63165 (P63165 whole entry, looked up): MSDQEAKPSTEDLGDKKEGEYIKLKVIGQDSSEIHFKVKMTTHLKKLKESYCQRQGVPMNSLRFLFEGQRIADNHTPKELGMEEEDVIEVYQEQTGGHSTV
inactive: [1] 0.034 | volasertib -0.035 | [2] -0.046 | epoxomicin -0.011 | [3] 0.088 | [4] 0.015 | [5] 0.021 | rosiglitazone 0.002 | [6] 0.038 | [7] 0.007

SNX2 (UniProt O60749)
Chain of UniProt O60749 (O60749 whole entry, looked up): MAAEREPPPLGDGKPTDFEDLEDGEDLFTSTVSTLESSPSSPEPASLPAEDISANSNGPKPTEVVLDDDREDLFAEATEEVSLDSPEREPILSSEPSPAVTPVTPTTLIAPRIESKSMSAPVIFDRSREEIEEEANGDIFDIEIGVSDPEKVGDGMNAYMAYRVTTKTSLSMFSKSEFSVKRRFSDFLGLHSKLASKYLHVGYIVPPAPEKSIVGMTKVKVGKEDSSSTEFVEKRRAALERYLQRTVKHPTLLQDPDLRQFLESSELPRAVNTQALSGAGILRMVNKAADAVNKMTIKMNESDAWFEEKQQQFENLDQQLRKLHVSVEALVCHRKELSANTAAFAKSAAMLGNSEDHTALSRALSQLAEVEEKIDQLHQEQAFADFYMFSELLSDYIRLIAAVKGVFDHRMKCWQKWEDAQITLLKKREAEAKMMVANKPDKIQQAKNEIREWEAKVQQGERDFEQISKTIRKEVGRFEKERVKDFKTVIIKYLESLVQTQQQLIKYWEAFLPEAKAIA
inactive: [1] -0.129 | volasertib -0.053 | [2] 0.093 | epoxomicin 0.026 | [3] -0.102 | [4] -0.08 | [5] 0.005 | rosiglitazone 0.054 | [6] -0.003
active: [7] -0.332
